Over roughly 4,100 sequences, “RBNS R-value (6-mer enrichment in protein-bound RNA vs input library)” has its median near 0.99; the highest 2% begin near 1.4. The sample holds the highest values, similar sequences and a random draw of the others, so the mix is not that of the screen.
Test system: PfIESI-1 RRM domain (Plasmodium falciparum ortholog aa 875-1232, GST fusion)
Test: RBNS R-value (6-mer enrichment in protein-bound RNA vs input library) (ratio); higher = stronger binding preference; the methods of the paper give 50 / 100 / 500 nM protein instead
Description: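 RNA Bind-n-Seq: recombinant GST-tagged IESI-1 RRM domain was incubated at room temperature with a random 40-nt in vitro transcribed RNA library at 250, 500 or 1000 nM protein. Bound RNA was pulled down on glutathione beads and sequenced. R-value is the enrichment of each 6-mer in the bound RNA relative to the input library. Each 6-mer sits inside the random 40-mer context, not as an isolated oligo. Values are replicate 1 only.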

| Sequence | RBNS R-value (protein concentration: 250 nM) | RBNS R-value (protein concentration: 500 nM) | RBNS R-value (protein concentration: 1000 nM) |
| --- | --- | --- | --- |
| CCCUGG | 1.17 | 1.09 | 1.15 |
| CCCAGA | 1.39 | 1.32 | 1.3 |
| GUCCUC | 0.918 | 0.874 | 0.925 |
| CUUAUA | 0.758 | 0.723 | 0.711 |
| GGCACA | 1.05 | 1.05 | 1.04 |
| GGUCUU | 0.91 | 0.864 | 0.932 |
| CGAUGG | 1.24 | 1.23 | 1.17 |
| CGGGGU | 1.06 | 1.04 | 1.07 |
| CAUUUG | 1.03 | 1.08 | 1.04 |
| CAUGAG | 1.06 | 1.07 | 1.07 |
| AGUGAC | 1.02 | 1.05 | 1.03 |
| AGUAAA | 0.862 | 1.01 | 0.909 |
| UCUGAU | 1.88 | 1.98 | 1.58 |
| UAUGAG | 0.911 | 0.958 | 0.958 |
| UGCGAC | 1.06 | 1 | 1 |
| GCCUGC | 1.12 | 1 | 1.06 |
| UUGACU | 1.07 | 1.06 | 1.05 |
| AGAGUG | 1.09 | 1.09 | 1.05 |
| CAUUAG | 0.827 | 0.851 | 0.841 |
| UUAUGC | 0.832 | 0.799 | 0.831 |
| UUCGUU | 0.853 | 0.817 | 0.9 |
| UUGAUU | 2.69 | 2.96 | 2.18 |
| AUCCUA | 0.949 | 0.898 | 0.9 |
| GGGGUG | 1.1 | 1.02 | 1.07 |

| Sequence | RBNS R-value (protein concentration: 250 nM) | RBNS R-value (protein concentration: 500 nM) | RBNS R-value (protein concentration: 1000 nM) |
| --- | --- | --- | --- |
| UGGAGC | 1.03 | 1 | 1.02 |
| AUUUGA | 1.45 | 1.59 | 1.34 |
| UGAUAC | 1.59 | 1.68 | 1.47 |
| CACCCC | 1.3 | 1.16 | 1.24 |
| AUGAUU | 2.75 | 3 | 2.19 |
| GAUACG | 1.1 | 1.13 | 1.09 |
| AUCUGA | 1.24 | 1.3 | 1.19 |
| CAGUCU | 0.933 | 0.914 | 0.963 |
| AAUCAA | 0.817 | 0.94 | 0.899 |
| GCUGAU | 1.77 | 1.76 | 1.47 |
| GAAAAA | 1.29 | 1.48 | 1.37 |
| UAUGGC | 1.09 | 1.06 | 0.988 |
| GAUGGG | 1.47 | 1.46 | 1.34 |
| GACACG | 1.13 | 1.1 | 1.12 |
| GCCUCA | 0.982 | 0.946 | 1.02 |
| AAAGCU | 0.98 | 1.05 | 1.03 |
| CCUGAG | 1.47 | 1.26 | 1.34 |
| UAUUUA | 0.769 | 0.744 | 0.736 |
| UGAUGA | 3.34 | 3.56 | 2.48 |
| CAUGAU | 2.24 | 2.42 | 1.85 |
| AAGGUA | 0.941 | 1.01 | 0.987 |
| GCACCU | 1.21 | 1.11 | 1.13 |
| GAGGCC | 1.15 | 1.07 | 1.13 |
| AGAAUA | 1.03 | 1.18 | 1.1 |

| Sequence | RBNS R-value (protein concentration: 250 nM) | RBNS R-value (protein concentration: 500 nM) | RBNS R-value (protein concentration: 1000 nM) |
| --- | --- | --- | --- |
| CGAUAC | 1.04 | 1.03 | 1.02 |
| GAUGUU | 1.47 | 1.53 | 1.31 |
| UUGAGA | 1.19 | 1.22 | 1.18 |
| AUUCUU | 1.04 | 1.06 | 1.02 |
| GUUGAU | 1.71 | 1.81 | 1.51 |
| UUUGAA | 0.988 | 1.05 | 1.05 |
| GAUGUC | 1.37 | 1.39 | 1.29 |
| CCACGA | 1.17 | 1.13 | 1.15 |
| AACCCC | 1.11 | 1.05 | 1.08 |
| UUCAUC | 0.934 | 0.912 | 0.924 |
| CCAUGG | 1.07 | 1.01 | 1.07 |
| UGACAC | 1.39 | 1.32 | 1.3 |
| AGGCGG | 1.02 | 0.987 | 1.05 |
| UUUGAC | 1.17 | 1.15 | 1.12 |
| CUCCUA | 0.889 | 0.834 | 0.858 |
| AAUUCG | 0.99 | 1.06 | 1.02 |
| GUGAGA | 1.02 | 1.08 | 1.1 |
| GAUCGC | 0.972 | 0.958 | 0.975 |
| GUUGAC | 1.01 | 0.99 | 1.02 |
| CAGAUA | 0.988 | 1.03 | 0.99 |
| GAUUGA | 1.61 | 1.69 | 1.43 |
| UGACAU | 1.14 | 1.14 | 1.12 |
| GAAUGU | 0.918 | 1.01 | 0.982 |
| UUGUCA | 0.891 | 0.887 | 0.9 |

| Sequence | RBNS R-value (protein concentration: 250 nM) | RBNS R-value (protein concentration: 500 nM) | RBNS R-value (protein concentration: 1000 nM) |
| --- | --- | --- | --- |
| GGAUGA | 1.23 | 1.25 | 1.17 |
| GCAUGG | 0.998 | 0.987 | 1.04 |
| ACUAGG | 0.943 | 0.956 | 0.957 |
| CCAUCU | 0.967 | 0.915 | 0.956 |
| CAUAAU | 0.76 | 0.795 | 0.73 |
| UACCGG | 0.983 | 0.914 | 0.955 |
| AUUGAU | 2.21 | 2.4 | 1.85 |
| UGAUGU | 2.5 | 2.78 | 2.1 |
| CUGGGC | 1.06 | 0.987 | 1.04 |
| GUAUCA | 0.785 | 0.812 | 0.852 |
| GCGAUG | 1.37 | 1.39 | 1.28 |
| UCUGCG | 0.996 | 0.968 | 1 |
| CAUCAC | 0.917 | 0.894 | 0.935 |
| GUAACA | 0.845 | 0.924 | 0.87 |
| CCUCCG | 1.07 | 1.01 | 1.07 |
| AAAGAU | 1.06 | 1.19 | 1.11 |
| GGUGAC | 0.986 | 0.987 | 1.01 |
| UGUGAG | 0.948 | 1 | 1.06 |
| CUCUCU | 0.881 | 0.796 | 0.867 |
| GGGAGU | 1.1 | 1.05 | 1.09 |
| GCAUGA | 1.41 | 1.43 | 1.27 |
| AUGAUA | 1.84 | 2.08 | 1.63 |
| AGAUGU | 1.06 | 1.13 | 1.05 |
| UCUGAG | 1.12 | 1.1 | 1.14 |

| Sequence | RBNS R-value (protein concentration: 250 nM) | RBNS R-value (protein concentration: 500 nM) | RBNS R-value (protein concentration: 1000 nM) |
| --- | --- | --- | --- |
| CACCUC | 1.07 | 1 | 1.05 |
| UGCUAC | 0.931 | 0.87 | 0.895 |
| GGAUAC | 1.01 | 0.991 | 0.995 |
| CGAUUG | 1.28 | 1.27 | 1.2 |
| AAAAUA | 0.851 | 1.05 | 0.927 |
| UUUGAU | 2.39 | 2.62 | 1.95 |
| UAUGGG | 0.895 | 0.916 | 0.918 |
| GACCUC | 1.02 | 0.989 | 1.03 |
| ACUUGC | 1.02 | 0.979 | 1.01 |
| ACUUGU | 0.921 | 0.923 | 0.962 |
| CUGCGG | 1.03 | 0.975 | 1.05 |
| CCUGAC | 1.14 | 1.07 | 1.12 |
| CAGAAU | 1.12 | 1.18 | 1.15 |
| GAUUAC | 1.36 | 1.48 | 1.29 |
| CUUGAA | 1.1 | 1.09 | 1.1 |
| GUAGCC | 1.03 | 0.977 | 1.02 |
| CGAGAA | 1.52 | 1.53 | 1.43 |
| CGAUAA | 0.968 | 1.04 | 0.996 |
| GUAAUA | 0.77 | 0.864 | 0.803 |
| UAGAAU | 1.06 | 1.14 | 1.06 |
| UGCUAU | 0.951 | 0.947 | 0.896 |
| AUGUGC | 1.04 | 1.07 | 1 |

Source: the supplement of paper PMC13392028
